From PubChem BioAssay
Rows were chosen to be rich in hits. Some 4.4% of all compounds tested hit in one or more screens of this group.
tim23-1 inh – growth inhibitors of tim23-1 mutant yeast; S. cerevisiae tim23-1 growth, BacTiter-Glo luminescence, 24 h; inhibition, % at 20 µM; hit rate 1.3% among 330,000; AID 463212;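 active = growth inhibition of the mutant yeast at or above 50%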;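 note: temperature-sensitive mutant grown at 25 °C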
tim10-1 inh – growth inhibitors of tim10-1 mutant yeast; S. cerevisiae tim10-1 ts strain growth, BacTiter-Glo, 24 h; inhibition, % at 20 µM; hit rate 2.2% among 330,000; AID 463190;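 active = inhibition of at least 40%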;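 note: mutant grown at 25 °C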
TIM10 inh – inhibits growth of TIM10 yeast strain; S. cerevisiae TIM10 strain growth, BacTiter-Glo luminescence, 24 h; hit rate 1.4% among 330,000; inhibition, % at 10 µM; AID 463195;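 active = inhibition of 40% or more at the single tested concentration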;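 note: wild-type TIM10 isogenic control strain grown at permissive 25 °C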
SUMO Mot1 rescue – SUMOylation pathway inhibition by Mot1-301 growth rescue; AID 2716; S. cerevisiae Mot1-301 growth rescue, ATP luminescence, 38.5C; percent above DMSO median, 100 means doubled; hit rate 1% among 320,000; growth rescue, % at 18.8 µM;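 active = every valid replicate shows activation above 250% relative to neutral control wells; inactive = the rest, any valid replicate at or below 250%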
PfHsp90 set2 – reduces growth (ATP signal) of yeast expressing P. falciparum Hsp90; S. cerevisiae expressing PfHsp90, BacTiter-Glo ATP, 48 h; yeast lacking PDR1 and PDR3 efflux regulators; inhibition, % at 9.4 µM; hit rate 0.32% among 310,000; AID 504621;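 active = every replicate shows inhibition above about 80%, whatever the replicate mean, limit read from the data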
Yeast Mot1 SUMO – yeast SUMO pathway inhibition in dose response. shares compounds with SUMO Mot1 rescue. growth activity, percent, % at 42 µM. 2,300 tested, under 10 active. S. cerevisiae Mot1-301 galactose growth, ATP luminescence, 24 h; -100 = growth of slx-deleted rescue strain;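 active = Signal drops as the depositor expects, and the fitted half-maximal dose is no more than ten times the top valid tested dose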;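 note: more negative values mean stronger growth rescue toward the control strain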
Hits are given with their value.

CN=C(Nc1cccnc1)c1ccccc1 was read as tim23-1 inh inactive, tim10-1 inh inactive, TIM10 inh inactive, SUMO Mot1 rescue 421.2, PfHsp90 set2 inactive and Yeast Mot1 SUMO inactive.
CSCCNC(=O)c1ccc2nc(C3CCCCC3)oc2c1 was read as tim23-1 inh inactive, tim10-1 inh inactive, TIM10 inh inactive, SUMO Mot1 rescue inactive and PfHsp90 set2 inactive.
For CCn1cc(C(=O)NCc2ccccn2)c(=O)c2cc(F)c(N3CCN(C)CC3)cc21 the results were tim23-1 inh inactive, tim10-1 inh inactive, TIM10 inh inactive, SUMO Mot1 rescue 388, PfHsp90 set2 inactive and Yeast Mot1 SUMO inactive.
Screening COc1ccccc1NC(=O)c1nn(C)cc1Br returned tim23-1 inh inactive, tim10-1 inh inactive, TIM10 inh inactive, SUMO Mot1 rescue 669, PfHsp90 set2 inactive and Yeast Mot1 SUMO inactive.
`O=C(O)c1ccc(S(=O)(=O)N2CCN(c3ccccn3)CC2)cc1` gave tim23-1 inh inactive, tim10-1 inh inactive, TIM10 inh inactive, SUMO Mot1 rescue 763, PfHsp90 set2 inactive and Yeast Mot1 SUMO inactive.
Screening CCCc1ccc2oc(C(=O)N(C)CCn3ccnc3C)c(C)c2c1 returned tim23-1 inh inactive, tim10-1 inh inactive, TIM10 inh inactive, SUMO Mot1 rescue inactive and PfHsp90 set2 inactive.
`COc1ccc(C(=O)N/N=C(\C)CC(=O)NC2CCCCC2)c(OC)c1` gave tim23-1 inh inactive, tim10-1 inh inactive, TIM10 inh inactive, SUMO Mot1 rescue inactive and PfHsp90 set2 inactive.
For Fc1cccc(NC(=S)N2CCn3cccc3C2c2cccnc2)c1 (centres undefined) the results were tim23-1 inh inactive, tim10-1 inh inactive, TIM10 inh inactive, SUMO Mot1 rescue 497 and Yeast Mot1 SUMO inactive.
For O=C(Nc1nnc(COc2ccc(F)cc2)s1)c1cccs1 the results were tim23-1 inh inactive, tim10-1 inh inactive, TIM10 inh inactive, SUMO Mot1 rescue 940, PfHsp90 set2 inactive and Yeast Mot1 SUMO inactive.
COc1ccc(Cl)cc1S(=O)(=O)N(C)CC(=O)N1CCOCC1 was read as tim23-1 inh inactive, tim10-1 inh inactive, TIM10 inh inactive, SUMO Mot1 rescue inactive and PfHsp90 set2 inactive.
CC1(c2cccc3ccccc23)OC(=O)c2ccccc21 (centres undefined) was read as PfHsp90 set2 inactive.
Screening Oc1ccccc1-c1cc(C(F)(F)C(F)F)[nH]n1 returned tim23-1 inh inactive, tim10-1 inh inactive, TIM10 inh inactive, SUMO Mot1 rescue 871.6, PfHsp90 set2 inactive and Yeast Mot1 SUMO inactive.
`CCn1c(SC(=O)NC2CCCCC2)nnc1-c1cccs1` gave tim23-1 inh inactive, tim10-1 inh inactive, TIM10 inh inactive, SUMO Mot1 rescue 525, PfHsp90 set2 inactive and Yeast Mot1 SUMO inactive.
Screening CCCCc1cc(=O)oc2cc(OCC(=O)NC3CCN(Cc4ccccc4)CC3)ccc12 returned tim23-1 inh inactive, tim10-1 inh inactive, TIM10 inh inactive, SUMO Mot1 rescue inactive and PfHsp90 set2 inactive.
Cc1cc(OCC(=O)OCC(=O)N(C)c2c(N)n(Cc3ccccc3)c(=O)[nH]c2=O)ccc1Cl was read as tim23-1 inh inactive, tim10-1 inh inactive, TIM10 inh inactive and SUMO Mot1 rescue inactive.
Screening O=C(Cc1ccccc1F)N1CCN(S(=O)(=O)c2ccc(Cl)cc2)CC1 returned tim23-1 inh inactive, tim10-1 inh inactive, TIM10 inh inactive, SUMO Mot1 rescue inactive and PfHsp90 set2 inactive.
Screening COc1ccc(-c2n[nH]c(C)c2-c2cc(OC)ccc2O)cc1 returned tim23-1 inh inactive, tim10-1 inh inactive, TIM10 inh inactive, SUMO Mot1 rescue inactive and PfHsp90 set2 inactive.
CC(C)c1ccc2c(c1)CCC1C(C)(CN)CCCC21C (centres undefined) was read as SUMO Mot1 rescue 617, PfHsp90 set2 inactive and Yeast Mot1 SUMO inactive.
`COc1ccc(S(=O)(=O)Cc2ccc(C(=O)NCc3cccs3)o2)cc1` gave tim23-1 inh inactive, tim10-1 inh inactive, TIM10 inh inactive, SUMO Mot1 rescue 462, PfHsp90 set2 inactive and Yeast Mot1 SUMO inactive.
`Cc1ccc(C(C(=O)NCC2CCCO2)N(Cc2ccccc2F)C(=O)Cn2nnc(-c3cccs3)n2)cc1` (centres undefined) gave tim23-1 inh inactive, tim10-1 inh inactive, TIM10 inh inactive, SUMO Mot1 rescue 371, PfHsp90 set2 inactive and Yeast Mot1 SUMO inactive.
`N#Cc1cccc(NC(=O)CSc2cccc[n+]2[O-])c1` gave tim23-1 inh inactive, tim10-1 inh inactive, TIM10 inh inactive, SUMO Mot1 rescue inactive and PfHsp90 set2 inactive.
Screening O=C(Nc1ccc2c(c1)oc1ccccc12)C1CC1 returned tim23-1 inh inactive, tim10-1 inh inactive, TIM10 inh inactive, SUMO Mot1 rescue active, PfHsp90 set2 inactive and Yeast Mot1 SUMO inactive.
CC(Oc1ccc(C(C)(C)C)cc1)C(=O)NC1CC(C)(C)NC(C)(C)C1 (centres undefined) was read as tim23-1 inh inactive, tim10-1 inh inactive, TIM10 inh inactive and SUMO Mot1 rescue inactive.
Screening CCOC(=O)N1CCN(S(=O)(=O)N2CCCC(C(=O)NC(C)c3ccccc3)C2)CC1 (centres undefined) returned tim23-1 inh inactive, tim10-1 inh inactive, TIM10 inh inactive, SUMO Mot1 rescue inactive and PfHsp90 set2 inactive.
Screening CSc1ncccc1C(=O)OCC(=O)Nc1nc(C)c(Cl)cc1Cl returned tim23-1 inh inactive, tim10-1 inh inactive, TIM10 inh inactive, SUMO Mot1 rescue inactive and PfHsp90 set2 inactive.
`N#C/C(=C/c1ccc(N2CCCCC2)o1)C(=O)Nc1ccc(Cl)cc1` gave tim23-1 inh inactive, tim10-1 inh inactive, TIM10 inh inactive, SUMO Mot1 rescue 587, PfHsp90 set2 inactive and Yeast Mot1 SUMO inactive.
O=C(CN1CCN(Cc2ccc(F)cc2)CC1)NCc1ccccc1 was read as tim23-1 inh inactive, tim10-1 inh inactive, TIM10 inh inactive, SUMO Mot1 rescue 651, PfHsp90 set2 inactive and Yeast Mot1 SUMO inactive.
Screening CC(=O)c1ccc(N2Cc3ccccc3C2=NC(=O)c2cccs2)cc1 returned tim23-1 inh inactive, tim10-1 inh inactive, TIM10 inh inactive, SUMO Mot1 rescue inactive and PfHsp90 set2 inactive.
COC(=O)c1sccc1NC(=S)N1CCCCC1 was read as tim23-1 inh inactive, tim10-1 inh inactive, TIM10 inh inactive, SUMO Mot1 rescue active, PfHsp90 set2 inactive and Yeast Mot1 SUMO inactive.
For CSc1cccc(NC(=S)N2CCCN(Cc3ccccc3F)C2)c1 the results were tim23-1 inh inactive, tim10-1 inh inactive, TIM10 inh inactive, SUMO Mot1 rescue 496, PfHsp90 set2 inactive and Yeast Mot1 SUMO inactive.
Screening O=C(/C=C/N1CCOCC1)c1coc2ccccc12 returned tim23-1 inh inactive, tim10-1 inh inactive, TIM10 inh inactive, SUMO Mot1 rescue 425, PfHsp90 set2 inactive and Yeast Mot1 SUMO inactive.
Cc1nn(-c2ccccc2)c(C)c1NC(=O)COC(=O)c1ccc(Cl)c(S(N)(=O)=O)c1 was read as tim23-1 inh inactive, tim10-1 inh inactive, TIM10 inh inactive, SUMO Mot1 rescue inactive and PfHsp90 set2 inactive.
